About 79,000 compounds went through this panel and 15% of them were active in at least one assay; those are over-represented in the sample as a whole. Calls of active or inactive are those of the source. Rule as the data show it: active = growth inhibition above about 70%; inactive = the rest. Starred links: 1 amine or outer side, 2 acyl side, 3 side chain; linkers in the order of their positions; H or OH if unused. Positions of bridges follow the written chain, without caps; N, C: chain ends. Non-standard residues stand in square brackets, D forms with d. Residues, ends and D or L forms follow the SMILES beside them. Chains are numbered I, II in the order given. Actinocin(9to1) = Cc1c2oc3c(C)ccc(C(=O)[*:1])c3nc-2c(C(=O)[*:2])c(N)c1=O; aThr = C[C@H](O)[C@H](N)C(=O)O; NMeV = CN[C@H](C(=O)O)C(C)C; Sar = CNCC(=O)O
Experiments:
[1] = NCI Yeast Anticancer Drug Screen. Data for the mec2-1 strain (AID 157); details: S. cerevisiae mec2-1 strain, hits give high values
How it was run: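 Test agents were screened against the mec2-1 yeast strain, with defined DNA repair or cell cycle alteration. Growth was scored as inhibition against vehicle-only controls.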

[2] = NCI Yeast Anticancer Drug Screen. Data for the rad14 strain (AID 159);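 also: 0% = growth of vehicle-treated control cultures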; details: S. cerevisiae rad14 strain growth inhibition, hits give high values
How it was run: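 Growth inhibition vs vehicle controls; genetically altered yeast strain (DNA damage repair defect) treated with test compounds.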

[3] = NCI Yeast Anticancer Drug Screen. Data for the sgs1 mgt1 strain (AID 161);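 also: 0% = growth of cultures given vehicle only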; details: S. cerevisiae sgs1 mgt1 strain, hits give high values
How it was run: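 Read-out: growth inhibition vs vehicle controls. Cells: mutant yeast strain deficient in DNA damage repair.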

[4] = NCI Yeast Anticancer Drug Screen. Data for the CLN2oe strain (AID 163);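 also: 0% = growth of vehicle-only control cultures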; details: S. cerevisiae CLN2oe strain, hits give high values
How it was run: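 Here, growth inhibition in a cell-cycle-altered yeast strain after compound exposure was quantified against vehicle control growth.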

[5] = NCI Yeast Anticancer Drug Screen. Data for the cln2 rad14 strain (AID 165);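 also: 0% = growth equal to vehicle treated cultures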; details: S. cerevisiae cln2 rad14 strain, hits give high values
How it was run: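 Growth of compound-exposed yeast (cln2 rad14 genotype) measured and expressed as inhibition relative to vehicle.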

[6] = NCI Yeast Anticancer Drug Screen. Data for the bub3 strain (AID 167); details: S. cerevisiae bub3 mutant strain, hits give high values
How it was run: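 Readout: yeast growth inhibition, expressed relative to vehicle-only wells. The test organism is a mutant strain from a panel with lesions in DNA repair or checkpoint genes.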

[7] = NCI Yeast Anticancer Drug Screen. Data for the wt2 strain (AID 169);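 also: 0% = growth of vehicle-treated yeast cultures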; details: S. cerevisiae wt2 strain growth inhibition, hits give high values
How it was run: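 Genetically defined yeast strains from a DNA-repair/cell-cycle panel were used. Compound-exposed yeast growth was measured, and the inhibition was calculated relative to vehicle treatment.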

[8] = NCI Yeast Anticancer Drug Screen. Data for the mlh1 strain (AID 171);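 also: 0% = growth of vehicle-treated control cultures of the same strain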; details: S. cerevisiae mlh1 strain growth inhibition, hits give high values
How it was run: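 Here the genetically defined yeast mutant is grown with each compound, and the extent to which its growth falls below that of vehicle-exposed cells is reported.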

[9] = NCI Yeast Anticancer Drug Screen. Data for the sgs1 strain (AID 173);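 also: 0% = growth of vehicle-only control cultures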; details: S. cerevisiae sgs1 mutant, hits give high values
How it was run: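 Relative growth inhibition, referenced to vehicle, was determined in a yeast strain with a defined alteration affecting DNA damage repair or cell cycle control after compound exposure.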

[10] = NCI Yeast Anticancer Drug Screen. Data for the mlh1 rad18 strain (AID 175); details: S. cerevisiae mlh1 rad18 strain growth inhibition, hits give high values
How it was run: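 In this whole-cell yeast screen, a strain with altered DNA damage repair is challenged with compound, and its growth is measured against matched vehicle-treated controls.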

[11] = NCI Yeast Anticancer Drug Screen. Data for the rad52 strain (AID 147);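 also: 0% = growth of vehicle-treated control cultures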; details: S. cerevisiae rad52 mutant growth inhibition, hits give high values
How it was run: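 Measured: yeast growth inhibition. System: strain with a defined DNA damage repair alteration. Reference: vehicle-treated control cultures.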

[12] = NCI Yeast Anticancer Drug Screen. Data for the wt1 strain (AID 149);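 also: 0% = growth of vehicle-treated wt1 cultures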; details: S. cerevisiae wt1 strain (SPY 50644) growth inhibition, hits give high values
How it was run: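 Growth inhibition read against vehicle controls after compound exposure of the wt1 yeast strain.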

[13] = NCI Yeast Anticancer Drug Screen. Data for the rad50EPP+ strain (AID 151);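 also: 0% = growth of vehicle-treated control cultures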; details: S. cerevisiae rad50 mutant strain, hits give high values
How it was run: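 One strain with a rad50 alteration (rad50EPP+) was compound-treated, its growth then compared to that of vehicle controls.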

[14] = NCI Yeast Anticancer Drug Screen. Data for the rad50 strain (AID 155);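 also: 0% = growth of vehicle-only cultures of the same strain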; details: S. cerevisiae rad50 strain growth inhibition, hits give high values
How it was run: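 Readout: growth inhibition relative to vehicle-treated cultures. Compound exposure was carried out in a genetically defined yeast strain deficient in DNA damage repair.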

[15] = NCI Yeast Anticancer Drug Screen. Data for the rad18 strain (AID 177); details: S. cerevisiae rad18 mutant growth inhibition, hits give high values
How it was run: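 Screen uses a yeast strain with a defined lesion in DNA damage repair; compound effect is read as loss of growth compared to untreated vehicle cultures.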

[16] = at 5.0 µM (retest, dose inferred, filed as 0.5)
[17] = at 50.0 µM (retest, dose inferred, filed as 5.0)

Measured: growth inhibition

CC(=O)O/N=C/c1c2ccccc2cc2ccccc12
inactive: [1]; at 100.0 µM 26% | [2]; at 1.2 µM -2% | [2]; at 3.7 µM 0% | [2]; at 11.0 µM 5% | [2]; at 33.0 µM 23% | [3]; [16] 30% | [3]; at 50.0 µM 63.6% | [4]; at 1.2 µM -10% | [4]; at 3.7 µM -20% | [4]; at 11.0 µM -13% | [4]; at 33.0 µM -6% | [4]; at 100.0 µM -6% | [5]; [16] 15% | [5]; [17] 40% | [5]; at 50.0 µM -47.8% | [6]; at 1.2 µM 9% | [6]; at 3.7 µM 12% | [6]; [16] 58% | [6]; at 11.0 µM 26% | [6]; at 33.0 µM 47% | [6]; at 50.0 µM 43.1% | [6]; at 100.0 µM 63% | [7]; at 1.2 µM -1% | [7]; at 3.7 µM -1% | [7]; at 11.0 µM -2% | [7]; at 33.0 µM 13% | [7]; at 100.0 µM 32% | [8]; at 1.2 µM 1% | [8]; at 3.7 µM -1% | [8]; at 11.0 µM 1% | [8]; at 33.0 µM 17% | [8]; at 100.0 µM 52% | [9]; at 1.2 µM -1% | [9]; at 3.7 µM -1% | [9]; at 11.0 µM 3% | [9]; at 33.0 µM 29% | [9]; at 100.0 µM 58% | [10]; at 50.0 µM 33%
active: [2]; at 100.0 µM 78% | [3]; [17] 88% | [6]; [17] 84% | [10]; [16] 80% | [10]; [17] 92%

Cc1c2oc3c(C)ccc(C(=O)N[C@@H]4C(=O)N[C@H](C(C)C)C(=O)N5CCC[C@H]5C(=O)N(C)CC(=O)N(C)[C@@H](C(C)C)C(=O)O[C@H]4C)c3nc-2c(C(=O)N[C@@H]2C(=O)N[C@H](C(C)C)C(=O)N3CCC[C@H]3C(=O)N(C)CC(=O)N(C)[C@@H](C(C)C)C(=O)O[C@H]2C)c(N)c1=O (I: [aThr][dV]P[Sar][NMeV] / II: [aThr][dV]P[Sar][NMeV]; ester I:1-I:C, II:1-II:C; linker I:N-II:N via Actinocin(9to1))
active: [11]; at 11.0 µM 85% | [11]; at 33.0 µM 96% | [11]; at 100.0 µM 98% | [12]; at 33.0 µM 95% | [12]; at 100.0 µM 95% | [13]; at 11.0 µM 94% | [13]; at 33.0 µM 97% | [13]; at 100.0 µM 99% | [14]; at 11.0 µM 92% | [14]; at 33.0 µM 98% | [14]; [17] 98% | [14]; at 50.0 µM 91.2% | [14]; at 100.0 µM 99% | [1]; at 11.0 µM 84% | [1]; at 33.0 µM 97% | [1]; [17] 99% | [1]; at 50.0 µM 93% | [1]; at 100.0 µM 98% | [4]; at 11.0 µM 94% | [4]; at 33.0 µM 97% | [4]; at 100.0 µM 99% | [5]; [17] 92% | [5]; at 50.0 µM 89.3% | [6]; at 11.0 µM 90% | [6]; at 33.0 µM 96% | [6]; [17] 96% | [6]; at 50.0 µM 92% | [6]; at 100.0 µM 98% | [7]; at 11.0 µM 91% | [7]; at 33.0 µM 98% | [7]; at 100.0 µM 99% | [8]; at 11.0 µM 94% | [8]; at 33.0 µM 98% | [8]; at 100.0 µM 99% | [9]; at 11.0 µM 91% | [9]; at 33.0 µM 97% | [9]; at 100.0 µM 99% | [10]; [17] 98% | [10]; at 50.0 µM 90.5% | [15]; at 11.0 µM 92% | [15]; at 33.0 µM 96% | [15]; at 100.0 µM 98%
inactive: [11]; at 1.2 µM 5% | [11]; at 3.7 µM 38% | [12]; at 1.2 µM 0% | [12]; at 3.7 µM 19% | [12]; at 11.0 µM 58% | [13]; at 1.2 µM 2% | [13]; at 3.7 µM 53% | [14]; at 1.2 µM 9% | [14]; at 3.7 µM 59% | [14]; [16] 65% | [1]; at 1.2 µM 1% | [1]; at 3.7 µM 29% | [1]; [16] 53% | [4]; at 1.2 µM 8% | [4]; at 3.7 µM 32% | [5]; [16] 34% | [6]; at 1.2 µM 3% | [6]; at 3.7 µM 28% | [6]; [16] 24% | [7]; at 1.2 µM 0% | [7]; at 3.7 µM 26% | [8]; at 1.2 µM 2% | [8]; at 3.7 µM 28% | [9]; at 1.2 µM 3% | [9]; at 3.7 µM 30% | [10]; [16] 61% | [15]; at 1.2 µM -2% | [15]; at 3.7 µM 18%
